Chronic BCR inh: inhibitors of chronic active B-cell receptor signaling. ABC-DLBCL IkBa-CBG/CBR reporter, luminescence ratio, 4 h. Potency, µM (titrated, usually from 46.1 µM), for inactives: at the highest dose activity change, negative = inhibition, most hits filed as inhibitors. hit rate 0.05% among 340,000. AID 493014; active = well fitted inhibition curve with a large enough effect in the signal ratio, with a control signal flat, not every such curve was filed as active; inconclusive = small, poorly fitted or top-dose-only effect, or effect the other way, or a change in a side signal; the % refers to the signal ratio;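 also: potency is read from the fitted curve at half-maximal effect; plate controls were basal doxycycline-induced cells for no effect and cells given 10 µM MG132 for full effect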
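Cell line TMD8 (human ABC DLBCL), stably expressing tet-inducible CBG68-IkBa fusion and CBR; IMDM/0.5% FBS; cpd up to 46 uM; dox induction, 4 h, 37C/5% CO2; dual luminescence; green/red ratio; MG132 control.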
IL-1B inflam inh: inflammasome signaling inhibition, IL-1 beta readout. THP-1 LPS/ATP IL-1B secretion, AlphaLISA, 16 h; hits give low values. activity change, % at 57.5 µM. hit rate 4.7% among 360,000. AID 743279; in the data active = activity change below about -50%; inconclusive = mostly about -30% to -49%; also: % is scaled to controls: 0 for no effect and ±100 for the full control effect
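THP-1 cells pretreated 1 hr with compounds (up to 57.5 uM final), then stimulated with LPS (250 ng/mL final) plus ATP (1.25 mM final); secreted IL-1B measured by AlphaLISA after 16 hr, decreased signal indicating inhibition.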
DT40 TDP1 CPT: growth inhibition of DT40 Tdp1-/-;hTDP1 cells with camptothecin (screen for TDP1 inhibitors). hit rate 12% among 420,000. Potency, µM (top dose mostly 46.2 µM), inactives show at the highest dose activity change, negative = growth inhibition, actives largely listed as inhibitors. AID 686979. chicken DT40 Tdp1-/-;hTDP1 cells + 20 nM CPT, ATP luminescence, 48 h; also: potency is read from the fitted curve at half-maximal effect; % is scaled to controls: 0 for no effect and ±100 for the full control effect; nearly all actives have a fitted effect of over 55% in size
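Cell growth measured by CellTiter-Glo luminescence after a minimum 48 h, 37 C compound exposure with 20 nM CPT in Tdp1-knockout DT40 cells stably expressing hTDP1, seeded 400/well; qHTS titration format.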
MCF10A rereplic: inducers of DNA re-replication in MCF 10A breast cells; Potency, µM (highest dose often 46.1 µM), for the others: top-dose activity, positive = re-replication, usual class: activators; hit rate 2.9% among 350,000; AID 624296; MCF 10A DNA re-replication, Hoechst nuclear intensity, 48 h; also: potency is read from the fitted curve at half-maximal effect; % of control where 0% means no effect; nearly all actives have a fitted effect of over 50% in size
SW480 rerep: inducers of DNA re-replication in SW480 colon cancer cells. hit rate 1.8% among 340,000. Potency, µM (doses to about 46.1 µM), for the others: at the highest dose re-replication activation, hits mostly activators. AID 624297. SW480 DNA re-replication, Hoechst DNA content imaging, 48 h; also: potency is read from the fitted curve at half-maximal effect; % of control where 0% means no effect; nearly all actives have a fitted effect of over 55% in size
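Readout is total intensity of Hoechst-stained nuclei, excited at 405 nm and collected at 500-530 nm. Compound treatment lasted 48 hr at 37 C in 5% CO2 before staining.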
DT40 TDP1 no CPT: qHTS for Inhibitors of human tyrosyl-DNA phosphodiesterase 1 (TDP1): qHTS in cells in absence of CPT; DT40 Tdp1-/- hTDP1 cells, no CPT, ATP luminescence, 48 h; hit rate 15% among 420,000; Potency, µM (top dose mostly 46.2 µM), for inactives: top-dose activity change, negative = growth inhibition, most hits filed as inhibitors; also: potency is read from the fitted curve at half-maximal effect; % is scaled to controls: 0 for no effect and ±100 for the full control effect; nearly all actives have a fitted effect of over 55% in size
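Chicken DT40 Tdp1-/- cells stably complemented with human TDP1 were seeded at 400 cells/well with DMSO in place of 20 nM camptothecin. After compound pinning, cells grew at least 48 hr at 37 °C; viability read by CellTiter-Glo luminescence.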
Active calls of the source: *; ? = inconclusive; . = not tested or not shown; [ ] = another dose, or the depositor's remark. A selection: hits, their analogues and other compounds. The true share with any hit is near 19%. Unless noted, calls follow the shape of the dose curve; as a rule, active = well fitted curve in the direction sought with a large enough effect; inconclusive = small, poorly fitted or top-dose-only effect, or another doubt; inactive = no such curve, though single readings can be large; an effect the other way counts as inactive or inconclusive.

SMILES | Chronic BCR inh | IL-1B inflam inh | DT40 TDP1 CPT | MCF10A rereplic | SW480 rerep | DT40 TDP1 no CPT
CCN(CC(=O)Nc1c(C(=O)OC)[nH]c2ccc(Cl)cc12)c1ccc2c(c1)OCO2 | 1.3% | -7.5 | ? | ? | 7.9% | 25.9µM*
Cc1ccc(C(C#N)c2ccc(C(=O)c3ccc(F)cc3)cc2)cc1 (centres undefined) | 20.2% | ? | 23.1µM* | 0.9% | -2.8%[9.22 µM] | 8.2µM*
O=[N+]([O-])c1ccc(Oc2ccc(-c3nnco3)cc2)c(Cl)c1 | -0.4% | -0.5 | -16.9% | 5.1% | -7.2% | -26.8%
C/C=C/c1ccc(OCC(=O)Nc2ccc(C(N)=O)cc2)c(OC)c1 | -8.1% | -11.8 | -5.5% | ? | -0.2% | -23.5%
CCOC(=O)c1c(S(=O)(=O)NCCc2ccc(OC)c(OC)c2)c(C)n(C)c1C | -21.3% | -22.7 | -12.8% | 2.1% | -11.6% | 8.6%
CCCCCc1cc(=O)oc2c(C(CCN3CCCCC3)c3cc(OC)c(OC)c(OC)c3)c(OC)cc(OC)c12 (centres undefined) | ? | -3.4 | ? | -2.8% | -12.7% | ?
CSc1ncc(Cl)c(C(=O)N(Cc2ccccc2Cl)C2CCS(=O)(=O)C2)n1 (centres undefined) | . | . | -3.6% | . | . | -11.2%
O=C(CSc1nnc(CNc2ccccc2)o1)N1CCCc2ccccc21 | 16.5% | 0.0 | 2.7% | -5.0% | -2.5% | -29.5%
CCc1ccc(CNC(=O)C2CCCN(c3nn4cc(-c5ccc(F)cc5)nc4s3)C2)cc1 (centres undefined) | . | . | 16.4µM* | . | . | 16.4µM*
C[C@H]1CN([C@@H](C)CO)C(=O)c2cc(-c3cccc(F)c3)cnc2O[C@H]1CN(C)C(=O)c1cnccn1 | . | -14.4 | -10.6% | . | . | -12.4%
CCOC(=O)N1CCN(C(=O)c2ccc(Cn3c(=S)[nH]c4cc(OCC)c(OCC)cc4c3=O)cc2)CC1 | -4.5% | 10.3 | 10.3µM* | -1.0% | -1.7% | 9.2µM*
CC(C)C[C@H]1CN=C(N(C)C)N1CC1CCCC1 | 0.0% | -14.4 | ? | ? | ? | ?
CCCCCCCCCCCCCCCCCCN(CCCCCCCCCCCCCCCCCC)c1ccccc1 | . | . | 3.2% | . | . | 3.6%
Cc1ccc2c(c1)C1CN(C)CCC1N2C(=S)NC(=O)c1ccc(Br)cc1 (centres undefined) | ? | 0.0 | 9.2µM* | 9.4% | 13.7% | ?
Clc1nnc(N2CCCCC2)c2ccccc12 | 1.8% | -81.3* | ? | ? | ? | ?
Cn1c(CCNC(=O)c2ccco2)nc2cc(NS(=O)(=O)c3ccccc3)ccc21 | 8.8% | -2.7 | 20.6µM* | 6.0% | -6.8% | ?
CCc1noc(C)c1C(=O)N1CCC(CCC(=O)Nc2cccc(OC)c2)CC1 | ? | 56.0 | 9.2µM* | 4.4% | ? | 8.2µM*
COc1ccccc1NC(=S)NC1CCCC1 | . | 7.4 | 4.6% | 3.3% | 3.2% | 47.9%
CC(=O)Nc1ccc2nc(SCCOc3ccccc3Cl)sc2c1 | . | . | ? | . | . | 23.1µM*
CCOC(=O)c1nn(-c2ccc(Br)cc2)cc1C(=O)c1cccc2ccccc12 | -1.8% | -2.5 | 8.2µM* | ? | ? | 16.4µM*
CCn1c(COc2ccccc2C)nnc1SCC(=O)N1CCN(c2ccccc2)CC1 | -5.7% | -13.4 | ? | -3.7% | 0.6% | 23.1µM*
CCc1ccc(-c2nc(CS(=O)CC(=O)NCCCN3CCC(C)CC3)c(C)o2)cc1 (centres undefined) | -3.4% | -8.0 | ? | 17.0% | -7.1% | ?
CCC1Nc2ncnc(N3CCc4ccccc4C3)c2N(Cc2ccc(Br)cc2)C1=O (centres undefined) | . | -94.9* | ? | . | . | ?
CCCC[C@@H]1Cc2[nH][nH]c(=O)c2[C@H](c2ccc(C(C)C)cc2)O1 | . | -64.6* | ? | . | . | ?
O=C(NCCS(=O)(=O)NCc1ccccn1)c1ccccc1 | 3.9% | 13.1 | 1.0% | -0.1% | -5.9% | 19.3%
CCOC(=O)c1c(NC(=O)c2nn(CC)cc2Br)sc2c1CCCCC2 | 1.8% | ? | 18.4µM* | -4.5% | -3.5% | ?
O=C(CSc1nncn1-c1ccccc1)N1CCCC1 | -4.5% | 10.5 | -4.8% | 0.7% | 4.1% | -4.8%

Assay outcomes: PubChem, National Center for Advancing Translational Sciences (NCATS)
